Vaccinia mCherry: inhibitors of vaccinia virus infection (mCherry reporter signal). Vaccinia virus mCherry reporter infection, fluorescence. Potency, µM (titrated, usually from 36.5 µM), for inactives: at the top dose activity change, negative = inhibition, hits mostly inhibitors. actives 0.63% (n = 310,000). AID 720579; calls by dose curve; tested in A549 cells; also: potency is read from the fitted curve at half-maximal effect; nearly all actives have a fitted effect of over 35% in size
HCV inh: blocks hepatitis C virus. Huh7.5.1 HCVcc-Cre infection, luciferase reporter, 44 h. Potency, µM (doses to about 41.8 µM), for inactives: at the top dose activity change, negative = inhibition, most hits filed as inhibitors. actives 3.4% (n = 340,000). AID 651820; also: potency is read from the fitted curve at half-maximal effect
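Infectious HCV cell culture screen: compound-treated cells (1,000/well, pre-plated 4 h) are infected with HCVcc-Cre at roughly 0.5 moi and grown 44 h. Infection is quantified by luciferase signal after 15 min substrate incubation at room temperature.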
VACV Venus inh: vaccinia inhibition (Venus reporter) | actives 0.46% (n = 330,000) | Vaccinia virus Venus reporter expression, fluorescence | Potency, µM (highest dose often 36.5 µM), without a hit: at the top dose activity change, negative = inhibition, actives largely listed as inhibitors | AID 720580; calls by dose curve; tested in A549 cells; also: potency is read from the fitted curve at half-maximal effect; nearly all actives have a fitted effect of over 30% in size
FMDV inh: foot and mouth disease virus antiviral activity; AID 1159524; FMDV antiviral cell-based qHTS; actives 1.2% (n = 410,000); Potency, µM (highest dose often 57.9 µM), without a hit: at the top dose activity change, negative = inhibition, most hits filed as inhibitors; calls by dose curve; tested in HEK293T cells; also: read-out not given here; potency is read from the fitted curve at half-maximal effect; nearly all actives have a fitted effect of over 45% in size
FBPA Giardia inh: inhibitors of Giardia lamblia fructose-1,6-bisphosphate aldolase; A8B2U2; purified Giardia FBPA; Potency, µM (highest dose often 59.6 µM), for inactives: at the top dose activity, negative = inhibition, most hits filed as inhibitors; actives 0.71% (n = 290,000); AID 2451; also: potency is read from the fitted curve at half-maximal effect; nearly all actives have a fitted effect of over 55% in size
Target sequence (A8B2U2 whole entry, looked up): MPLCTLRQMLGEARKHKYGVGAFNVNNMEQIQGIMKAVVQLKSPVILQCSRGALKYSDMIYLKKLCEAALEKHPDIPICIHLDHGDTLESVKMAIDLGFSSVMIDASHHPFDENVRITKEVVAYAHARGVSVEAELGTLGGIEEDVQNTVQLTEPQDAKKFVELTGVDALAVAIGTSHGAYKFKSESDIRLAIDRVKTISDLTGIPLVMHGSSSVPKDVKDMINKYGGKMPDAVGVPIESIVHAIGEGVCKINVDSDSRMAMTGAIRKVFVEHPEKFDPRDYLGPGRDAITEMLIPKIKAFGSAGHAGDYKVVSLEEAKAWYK
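40 nM FBPA preincubated 10 min at RT with compound (up to 57.5 uM final), then substrate plus GAPDH/TPI/NAD/arsenate coupling and diaphorase/resazurin added. Fluorescence read after 20 min at RT, 525/598 nm.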
HCMV antiviral: inhibitors of human cytomegalovirus; HFF cells, HCMV-luciferase reporter, 72 h; stronger effect = lower value; activity change, negative = inhibition, % at 57.5 µM; actives 4.5% (n = 410,000); AID 1259415; in the data active = activity change below about -60%; inconclusive = no clear call, values can overlap the other calls; inactive = above about -39%
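HFF cells seeded 16 h at 37C, treated with compounds, infected with luciferase-reporter HCMV at MOI 1 PFU/cell; luciferase read at 72 h post infection, normalized to buffer-only and Salinomycin controls.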
* = called active by the depositor; i = inactive; u = inconclusive; x = no result given; [ ] = remark or other dose. Hits are enriched below; roughly 7.5% of the tested compounds scored in any of these assays. Unless noted, calls follow the shape of the dose curve; as a rule, active = well fitted curve in the direction sought with a large enough effect; inconclusive = small, poorly fitted or top-dose-only effect, or another doubt; inactive = no such curve, though single readings can be large; an effect the other way counts as inactive or inconclusive. % is scaled to controls: 0 for no effect and ±100 for the full control effect.

SMILES	Vaccinia mCherry	HCV inh	VACV Venus inh	FMDV inh	FBPA Giardia inh	HCMV antiviral
Cc1ccc(C)c(Nc2nn3c(=O)c4ccc(C(=O)NCCC5=CCCCC5)cc4nc3s2)c1	u	x	u	u	x	-3
CCS(=O)(=O)c1ncc(N(Cc2ccccc2)Cc2ccco2)c(C(=O)Nc2ccccc2C)n1	-18%	x	-13%	1%	x	-10
Cc1c(CCOC(=O)CC23CC4CC(CC(C)(C4)C2)C3)sc[n+]1CC(=O)c1ccccc1	x	-4%	x	28µM*	-1%	-71*
CCN1C(C(=O)c2ccccc2)=C(OC(=O)c2ccc(OC)cc2)c2ccccc2S1(=O)=O	-25%	x	-13%	-6%	x	-68*
Cc1cc(C)n(-c2ccc(C(=O)N3CCN(S(=O)(=O)c4ccc(C(C)C)cc4)CC3)cc2)n1	x	u	x	u	x	9
COc1ccc(OC)c2sc(N(CCN(C)C)C(=O)/C=C/c3cccs3)nc12	-26%	u	u	-20%	x	-85*
O=C(OC1CCCCC1=O)c1cc(S(=O)(=O)N2CCOCC2)ccc1F (stereo not given)	-10%	2%	-10%	-24%	x	-5
CCN(CC)c1ccc(C(=O)NNC(=O)c2cccn2C)cc1	-25%	7.1µM*	-5%	13%	x	26
CCN(CC)CCNC(=O)c1ccc(N)cc1	-15%	1%[8.37 µM]	-7%	-22%	-8%	32
CC(=O)Oc1c(C)cc(Cl)cc1C(=O)Nc1ccc([N+](=O)[O-])cc1Cl	x	u	x	-19%	3%	-98*
CCCCc1ccc(NC(=S)N2CCCC(C)C2)cc1 (stereo not given)	-5%	-20%	-5%	44%	-3%	-67*
CN(C)S(=O)(=O)c1cc(NC(=O)CNCc2ccccc2)ccc1Cl	-7%	u	-6%	21%	u	75
Oc1ccc(/C=N/n2c3ccccc3c3ccccc32)cc1	x	10µM*	u	-22%	-5%	2
CN1CCN(c2sc(S(C)(=O)=O)nc2S(=O)(=O)c2ccc(Cl)cc2)CC1	-13%[7.34 µM]	6%	-5%[7.34 µM]	-4%	x	-80*
Cc1ccc(C2=NN(C(=O)CCC(=O)O)C(c3cn(-c4ccccc4)nc3-c3ccc(C)cc3)C2)cc1 (stereo not given)	x	0%	x	-24%	5%	-60*
CCOC(=O)c1c(NC(=O)c2ccncc2)sc(C)c1C	x	u	x	-14%	0%	2
C/C(Cl)=C\Cn1c(NCCc2ccccc2)nc2c1c(=O)n(C)c(=O)n2C	u	2.5µM*	-27%	x	1%	-95*
OCCCn1c(-c2ccccc2)csc1=Nc1ccccc1	-18%	u	-19%	u	-4%	-30
Cc1ccc(C)c(N2CCN(C(=O)c3cc4c(=O)n(Cc5cccs5)ccc4nc3C)CC2)c1	-5%	x	-17%	0%	x	0
c1ccc2c3c([nH]c2c1)CCCC3	43%	x	-10%	x	x	x
COc1ccc(-c2oc(=O)c3cc(OC)c(OC)cc3c2C#CCCCO)cc1	u	u	-28%	-26%	x	26
CN(C(=O)Nc1cccc(C(F)(F)F)c1)C1CCCCC1	0%[7.34 µM]	1%	-1%[7.34 µM]	20%	14%	-63*
O=C(/C=C/c1ccco1)Oc1cccc2cccnc12	-26%	u	u	11%	-25%	-72*
COc1cc2c(C#CCCCO)c(-c3ccsc3)oc(=O)c2cc1OC	i	3.2µM*	-25%	-24%	x	-61*
C=C(C)C(O)/C=C/c1ccc(OC)cc1 (stereo not given)	x	x	x	x	-4%[12.9 µM]	x
CCN(CC)S(=O)(=O)c1ccc(-c2nnc(SCC(N)=O)n2CC)cc1	i	16%	-4%	-10%	-2%	-25
COC(=O)C1(O)CC(c2ccccc2)C(C(=O)c2ccccc2)N1c1ccc(F)cc1 (stereo not given)	x	x	x	x	x	-30
Cc1ccccc1OCC(O)CN (stereo not given)	-6%	18%	-28%	9%	-7%	-21
O=c1c2ccccc2nc(/C=C/c2cccc(Br)c2)n1CCCO	i	u	-23%	-27%	1%	-92*
